20 molecules from PubChem BioAssay (Tox21) can be followed below.

Test [1] in a line: qHTS assay for small molecules that induce genotoxicity in human embryonic kidney cells expressing luciferase-tagged ATAD5 (AID 651632). Note: nearly all actives have a fitted effect of over 15% in size. Note: potency is the fitted concentration of half-maximal effect. The method in brief: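 Quantitative HTS in HEK293T expressing luciferase-tagged ATAD5, whose levels rise upon DNA damage. Exposure ran 16 hr at 37C and 5% CO2, with luminescence read 30 min after Amplite addition at room temperature.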
Test [2] in a line: qHTS assay for small molecule agonists of the p53 signaling pathway - cell viability (AID 651633; calls by dose curve; note: nearly all actives have a fitted effect of over 30% in size; note: potency is the fitted concentration of half-maximal effect). The procedure, abridged:
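Viability counter-read: CellTiter-Glo luminescence (30 min, room temperature) in the same p53RE-bla plates. These plates had been exposed to compounds for 16 h at 37 C.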
(In general: In qHTS, concentration-response curves come from the screen itself.)

Test [3] is described as follows: qHTS assay for small molecules that induce genotoxicity in human embryonic kidney cells expressing luciferase-tagged ATAD5 - cell viability (AID 651634; calls by dose curve; note: nearly all actives have a fitted effect of over 25% in size; note: potency is the fitted concentration of half-maximal effect). The procedure, abridged: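 After 15.5 hr incubation with compound at 37C, 5% CO2, HEK293T ATAD5-luciferase cells received CellTiter-Fluor reagent; fluorescence intensity was quantified following 30 min at 37C.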

Test [4] is described as follows: qHTS assay for small molecule disruptors of the mitochondrial membrane potential - cell viability (AID 720634; calls by dose curve;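 note: human HepG2 liver cancer cells; series mostly up to about 83 µM; nearly all actives have a fitted effect of over 20% in size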). The method in brief: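 ATP-based luminescent viability readout (CellTiter-Glo, 30 min, room temperature) in HepG2 cells multiplexed with the m-MPI membrane potential dye; compound exposure lasted 1 hr at 37 C.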
Test [5] can be described thus: qHTS assay to test for compound auto fluorescence at 590 nm (red) in HepG2 cells (AID 720674). The procedure, abridged:
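Red autofluorescence (Ex/Em 540/590 nm, Rose Bengal sodium equivalents) was measured in HepG2 cells, 2,000 per well in MEM plus 10% FBS, plated overnight at 37 C. Readings were taken 1 hr after adding 23 nL compound or DMSO, at 37 C and 5% CO2.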

Test [6] can be described thus: qHTS assay to test for compound auto fluorescence at 535 nm (green) in HepG2 cells (AID 720675).
Test [7] is described as follows: qHTS assay to test for compound auto fluorescence at 460 nm (blue) in HEK293 cells (AID 720678). The procedure, abridged:
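HEK293 cells (2,000/well, medium with 10% dialyzed FBS) attached 4-5 hr, then exposed to compound overnight at 37C, 5% CO2. Blue fluorescence read at 405/460 nm, with triamterene as reference fluorophore.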

Test [8] in a line: qHTS assay to test for compound auto fluorescence at 590 nm (red) in HEK293 cells (AID 720679). The method in brief: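 HEK293 cells (2,000/well, 10% dialyzed FBS) attached 4-5 hr, then dosed with compound or DMSO and incubated overnight at 37C, 5% CO2. Red fluorescence read at 540/590 nm, Rose Bengal sodium as reference fluorophore.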
Test [9] can be described thus: qHTS assay for small molecule disruptors of the mitochondrial membrane potential (AID 720635). Note: potency is the fitted concentration of half-maximal effect. The method in brief: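 Mitochondrial membrane potential tracked with Mito-MPS dye, red aggregates (ex 540/em 590 nm) against green monomers (ex 490/em 535 nm). Compound treatment 1 hr at 37C, dye 30 min in HepG2.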

Results filed as inconclusive are left out. Active and inactive are the calls of the source. Unless noted, calls come from the whole dose curve; as a rule, active = well fitted curve in the direction sought with a large enough effect in the repeat runs; inconclusive = weak or mixed curves; inactive = no such curve, though single readings can be large; an effect the other way counts as inactive or inconclusive.

For the molecule `CC1C(=O)CC2C3(C)CCC2(C(C)C(=O)O)C(=O)C13` (stereo not given), the Potency entry in test [1], in [2], in [3], in test [4], in [5] and in test [6] was “inactive” throughout. In addition, the Potency result in test [7] and in test [8] was “inactive” throughout.
Regarding `CCCCC(F)(F)[C@@]1(O)CC[C@H]2[C@@H](CC(=O)[C@@H]2CCCCCCC(=O)O)O1`, the Potency entry in test [1], in [2], in [3], in test [4], in [5] and in test [6] was “inactive” each time. The Potency entry in test [7] and in [8] was “inactive” throughout.
As to `C[C@@H]1C[C@H]2C3C[C@H](F)C4=CC(=O)C=CC4(C)[C@@]3(F)[C@@H](O)CC2(C)[C@@]1(O)C(=O)COC(=O)C(C)(C)C` (stereo not given in full), the Potency result in [1], in test [2], in test [3], in [4], in test [5] and in test [6] was “inactive” in each case. For the same molecule, the Potency result in test [7] and in test [8] was “inactive” in each case.
For the molecule `CC(C)(S)[C@@H](N)C(=O)O`, the Potency result in test [1], in test [2], in [3], in [4], in test [5] and in test [6] was “inactive” throughout. The Potency result in test [7] and in [8] was “inactive” throughout.
Consider `C[C@]12CCC(=O)C[C@@H]1CC[C@@H]1[C@@H]2CC[C@]2(C)C=CC[C@@H]12`, for which the Potency result in test [1], in [2], in test [3], in test [4], in [5] and in [6] was “inactive” in each case. In addition, the Potency result in [7] and in [8] was “inactive” in each case.
For `CCSc1ccc2c(c1)N(CCCN1CCN(C)CC1)c1ccccc1S2`, the Potency result in test [1], in test [2], in test [3], in test [4], in [5] and in [6] was “inactive” in each case. In addition, the Potency result in test [7] and in [8] was “inactive” throughout.
Take `CCCC(=O)N1CCCN(c2nc(N)c3cc(OC)c(OC)cc3n2)CC1`: the Potency result in test [1], in [2], in test [3], in test [4], in test [5] and in test [6] was “inactive” in each case. Also, the Potency result in test [7] and in test [8] was “inactive” throughout.
As to `O=S(=O)(O)Oc1ccc(C(c2ccc(OS(=O)(=O)O)cc2)c2ccccn2)cc1`, the Potency result in test [1], in test [2], in test [3], in test [4], in test [5] and in test [6] was “inactive” in each case. The Potency result in test [7] and in [8] was “inactive” throughout.
As for `COc1c(O[C@@H]2O[C@H](CO)[C@@H](O)[C@H](O)[C@H]2O)cc2c(c1OC)-c1ccc(SC)c(=O)cc1[C@@H](NC(C)=O)CC2`, the Potency result in test [1], in test [2], in test [3], in [4], in [5] and in test [6] was “inactive” throughout. For the same molecule, the Potency entry in [7] and in [8] was “inactive” throughout.
On to `S=C=Nc1ccc(N=C=S)cc1`, for which the Potency entry in test [1], in test [2], in test [3], in test [4], in test [5] and in test [6] was “inactive” throughout. Further, the Potency result in test [7] and in [8] was “inactive” in each case.
As to `CCN(CC)CCOCCOC(=O)C(CC)(CC)c1ccccc1`, the Potency entry in test [1], in test [2], in test [3], in test [4], in test [5] and in test [6] was “inactive” each time. In addition, the Potency result in [7] and in test [8] was “inactive” throughout.
`CC1(C)N=C(N)N=C(N)N1c1ccc(Cl)cc1`: the Potency result in test [1], in [3], in [9], in test [5], in test [6] and in test [7] was “inactive” each time. Moreover, the Potency entry in [8] was “inactive”. Moreover, in [2], the Potency was 5.96 µM (active).
Take `CC(C)(CO)[C@@H](O)C(=O)NCCCC(=O)O`: the Potency entry in test [1], in test [2], in test [3], in test [4], in test [5] and in test [6] was “inactive” in each case. The Potency result in [7] and in test [8] was “inactive” each time.
Consider `CN(C)C(=O)CCSC(SCCC(=O)O)c1cccc(/C=C/c2ccc3ccc(Cl)cc3n2)c1` (stereo not given), for which the Potency in test [1] was 4.73 µM (active); in test [2] it was 29.8 µM (active); in test [3], 23.7 µM (active); in [9], 24.8 µM (active). The Potency result in [5], in test [6], in test [7] and in test [8] was “inactive” in each case.
In the case of `CC(C)NCC(O)COc1ccccc1-n1cccc1` (stereo not given), the Potency result in test [1], in [2], in [3], in test [4], in [5] and in test [6] was “inactive” in each case. Also, the Potency entry in [7] and in test [8] was “inactive” each time.
Turning to `c1ccc2cc(C3=NCCN3)ccc2c1`, the Potency entry in [1], in test [2], in test [3], in test [9], in [5] and in test [6] was “inactive” in each case. Further, the Potency result in test [7] and in [8] was “inactive” in each case.
For `O=C1NC(=O)[C@H]2[C@@H]1[C@@H]1C=C[C@H]2C1`, the Potency entry in [1], in test [2], in [3], in test [4], in test [5] and in test [6] was “inactive” each time. The Potency result in [7] and in [8] was “inactive” throughout.
For the molecule `NS(=O)(=O)c1cc2c(cc1Cl)NC(Cc1ccccc1)NS2(=O)=O` (stereo not given), the Potency entry in test [1], in [2], in [3], in test [4], in [5] and in test [6] was “inactive” each time. Further, the Potency entry in test [7] and in [8] was “inactive” in each case.
Regarding `COc1cc2[nH]c(C)c(CCN3CCN(c4ccccc4)CC3)c2cc1OC`, the Potency entry in test [1], in test [2], in [3], in test [4], in test [5] and in test [6] was “inactive” in each case. The Potency entry in test [7] and in test [8] was “inactive” each time.
Turning to `CC(CN1c2ccccc2Sc2ccc(S(=O)(=O)N(C)C)cc21)N(C)C` (stereo not given), the Potency result in [1], in test [2], in [3], in test [4], in test [5] and in test [6] was “inactive” each time. Besides, the Potency result in test [7] and in [8] was “inactive” throughout.
